Data from PubChem BioAssay AID1159580 (chemical genetic matrix, 2015).
Several values for one entry are separate records, joined by “and”; a condition that tells them apart may be missing. Identical values can stand only once. The campaign covered roughly 5,500 compounds. About 2,000 (36%) were called active. Inconclusive results (about 18%) are left out. No stated cut-off is given here; in the data, active means normalized growth mostly below about 0.91 (no sharp cut-off); inconclusive means no clear call, values can overlap the other calls; inactive means mostly above about 0.92. The list shows a part of the results.

Assay: chemical genetic growth profiling, strain panel (AID 1159580);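 further: tested at 20 µM; growth read once vehicle control cultures reached saturation at 30 °C; 1 = growth at the plate median or of vehicle wells; lower values mean less growth of the strain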
Conditions: growth OD

Measured: normalized growth

COc1ccc2c(c1)c(CC(=O)O)c(C)n2C(=O)c1ccc(Cl)cc1
inactive: S. cerevisiae deletion strains, locus YJR075W, strain HOC1, hits give low values 1 | S. cerevisiae deletion strains, locus YKL009W, strain mrt4, hits give low values 0.998 | S. cerevisiae deletion strains, locus YKL068W, hits give low values 0.959 | S. cerevisiae deletion strains, locus YKL085W, strain MDH1 (second series), hits give low values 0.955 | S. cerevisiae deletion strains, locus YKL085W, strain MDH1, hits give low values 0.955 | S. cerevisiae deletion strains, locus YKL160W, strain elf1, hits give low values 0.98 | S. cerevisiae deletion strains, locus YKL190W, strain CNB1, hits give low values 1.01 | S. cerevisiae deletion strains, locus YKR001C, strain vps1, hits give low values 0.993 | S. cerevisiae deletion strains, locus YKR026C, strain gcn3, hits give low values 0.983 | S. cerevisiae deletion strains, locus YKR091W, strain srl3, hits give low values 0.984 | S. cerevisiae deletion strains, locus YLL001W, strain dnm1, hits give low values 0.938 | S. cerevisiae deletion strains, locus YLL026W, hits give low values 0.988 | S. cerevisiae deletion strains, locus YLL041C, strain sdh2, hits give low values 0.986 | S. cerevisiae deletion strains, locus YLR027C, strain aat2, hits give low values 0.98 | S. cerevisiae deletion strains, locus YLR039C, strain RIC1, hits give low values 1.17 | S. cerevisiae deletion strains, locus YLR058C, strain SHM2, hits give low values 1.02 | S. cerevisiae deletion strains, locus YLR102C, strain apc9, hits give low values 0.975 | S. cerevisiae deletion strains, locus YLR113W, strain HOG1, hits give low values 0.874 | S. cerevisiae deletion strains, locus YLR258W, strain gsy2, hits give low values 0.978 | S. cerevisiae deletion strains, locus YLR262C, strain YPT6 (second series), hits give low values 0.912 | S. cerevisiae deletion strains, locus YLR262C, strain YPT6, hits give low values 1.03 | S. cerevisiae deletion strains, locus YLR268W, strain sec22, hits give low values 0.993 | S. cerevisiae deletion strains, locus YLR330W, strain CHS5, hits give low values 0.995 | S. cerevisiae deletion strains, locus YLR342W, strain FKS1 (second series), hits give low values 1.01 | S. cerevisiae deletion strains, locus YLR342W, strain FKS1, hits give low values 0.971 | S. cerevisiae deletion strains, locus YLR357W, strain rsc2, hits give low values 0.973 | S. cerevisiae deletion strains, locus YLR370C, strain arc18, hits give low values 0.943 | S. cerevisiae deletion strains, locus YLR371W, strain rom2, hits give low values 0.987 | S. cerevisiae deletion strains, locus YLR384C, strain iki3, hits give low values 0.986 | S. cerevisiae deletion strains, locus YLR418C, strain cdc73, hits give low values 0.966 | S. cerevisiae deletion strains, locus YML016C, strain PPZ1, hits give low values 1.01 | S. cerevisiae deletion strains, locus YML032C, strain rad52, hits give low values 0.999 | S. cerevisiae deletion strains, locus YML124C, strain tub3, hits give low values 0.981 | S. cerevisiae deletion strains, locus YMR058W, strain fet3, hits give low values 0.975 | S. cerevisiae deletion strains, locus YMR078C, strain ctf18, hits give low values 0.973 | S. cerevisiae deletion strains, locus YMR125W, strain sto1, hits give low values 0.975 | S. cerevisiae deletion strains, locus YMR129W, hits give low values 0.987 | S. cerevisiae deletion strains, locus YMR205C, strain PFK2, hits give low values 0.982 | S. cerevisiae deletion strains, locus YMR223W, strain ubp8, hits give low values 0.976 | S. cerevisiae deletion strains, locus YMR231W, strain pep5, hits give low values 0.988 | S. cerevisiae deletion strains, locus YMR263W, strain SAP30, hits give low values 1 and 1.01 | S. cerevisiae deletion strains, locus YMR307W, strain GAS1, hits give low values 1.02 and 1 | S. cerevisiae deletion strains, locus YNL067W, strain RPL9B, hits give low values 1 | S. cerevisiae deletion strains, locus YNL071W, strain lat1, hits give low values 0.986 | S. cerevisiae deletion strains, locus YNL175C, strain NOP13, hits give low values 1 | S. cerevisiae deletion strains, locus YNL183C, strain NPR1, hits give low values 0.931 | S. cerevisiae deletion strains, locus YNL197C, strain WHI3, hits give low values 1 | S. cerevisiae deletion strains, locus YNL209W, strain ssb2, hits give low values 0.953 | S. cerevisiae deletion strains, locus YNL224C, strain SQS1, hits give low values 0.994 | S. cerevisiae deletion strains, locus YNL233W, strain BNI4, hits give low values 1.01 | S. cerevisiae deletion strains, locus YNL248C, strain rpa49, hits give low values 0.958 | S. cerevisiae deletion strains, locus YNL250W, strain rad50, hits give low values 0.947 | S. cerevisiae deletion strains, locus YNL271C, strain bni1, hits give low values 0.955 | S. cerevisiae deletion strains, locus YNL298W, strain CLA4, hits give low values 0.944 | S. cerevisiae deletion strains, locus YNL307C, strain MCK1, hits give low values 0.986 | S. cerevisiae deletion strains, locus YNL322C, strain KRE1, hits give low values 1 | S. cerevisiae deletion strains, locus YNR049C, strain mso1, hits give low values 0.984 | S. cerevisiae deletion strains, locus YNR052C, strain pop2, hits give low values 0.99 | S. cerevisiae deletion strains, locus YOL012C, strain htz1 2.03 | S. cerevisiae deletion strains, locus YOL147C, strain pex11, hits give low values 0.981 | S. cerevisiae deletion strains, locus YOR001W, strain rrp6, hits give low values 0.926 | S. cerevisiae deletion strains, locus YOR061W, strain CKA2, hits give low values 1.01 | S. cerevisiae deletion strains, locus YOR069W, strain VPS5, hits give low values 0.996 | S. cerevisiae deletion strains, locus YOR070C, strain gyp1, hits give low values 0.977 | S. cerevisiae deletion strains, locus YOR080W, strain dia2, hits give low values 0.989 | S. cerevisiae deletion strains, locus YOR083W, strain WHI5 (second series), hits give low values 1.01 | S. cerevisiae deletion strains, locus YOR083W, strain WHI5, hits give low values 0.942 | S. cerevisiae deletion strains, locus YOR106W, strain vam3, hits give low values 0.929 | S. cerevisiae deletion strains, locus YOR136W, strain idh2, hits give low values 1 | S. cerevisiae deletion strains, locus YOR144C, strain elg1, hits give low values 0.992 | S. cerevisiae deletion strains, locus YOR184W, strain ser1, hits give low values 0.988 | S. cerevisiae deletion strains, locus YOR231W, strain MKK1, hits give low values 0.953 | S. cerevisiae deletion strains, locus YOR265W, strain rbl2, hits give low values 0.96 | S. cerevisiae deletion strains, locus YOR270C, strain vph1, hits give low values 0.957 | S. cerevisiae deletion strains, locus YOR290C, strain snf2, hits give low values 0.895 | S. cerevisiae deletion strains, locus YOR316C, strain cot1, hits give low values 0.985 | S. cerevisiae deletion strains, locus YPL051W, strain arl3, hits give low values 0.969 | S. cerevisiae deletion strains, locus YPL078C, strain atp4, hits give low values 0.975 | S. cerevisiae deletion strains, locus YPL106C, strain sse1, hits give low values 1.02 | S. cerevisiae deletion strains, locus YPL240C, strain hsp82, hits give low values 0.978 | S. cerevisiae deletion strains, locus YPL241C, strain CIN2, hits give low values 0.996 | S. cerevisiae deletion strains, locus YPL256C, strain CLN2, hits give low values 0.871 | S. cerevisiae deletion strains, locus YPR119W, strain clb2, hits give low values 0.98 | S. cerevisiae deletion strains, locus YPR141C, strain kar3, hits give low values 0.96 | S. cerevisiae deletion strains, locus YPR163C, strain tif3, hits give low values 0.981 | S. cerevisiae deletion strains, locus YPR167C, strain met16, hits give low values 0.977 | S. cerevisiae deletion strains, strain wtn01, hits give low values 0.985 | S. cerevisiae strains, strain wild type, hits give low values 1
active: S. cerevisiae deletion strains, locus YLR221C, strain rsa3, hits give low values 0.874 | S. cerevisiae deletion strains, locus YLR320W, strain mms22, hits give low values 0.819 | S. cerevisiae deletion strains, locus YML120C, strain ndi1, hits give low values 0.874 | S. cerevisiae deletion strains, locus YNL322C, strain KRE1 (second series), hits give low values 0.64
